Inconclusive results are not listed. A number with no mark means an inactive call. Calls of active or inactive are those of the source. Calls come from the whole dose curve; as a rule, active = well fitted curve in the direction sought with a large enough effect in the repeat runs; inconclusive = weak or mixed curves; inactive = no such curve, though single readings can be large; an effect the other way counts as inactive or inconclusive.
% is set by controls: 0 for no effect and ±100 for the full control effect.
Note: nearly all actives have a fitted effect of over 50% in size.

Test system in one assay: not listed separately
The assay is described as follows: qHTS assay to identify small molecule antagonists of the retinoid-related orphan receptor gamma (ROR-gamma) signaling pathway - cell viability counter screen (AID 1159520). Note: potency is the fitted concentration of half-maximal effect. To be noted: Tet-on RORgamma CHO cells viability, ATP luminescence, 16 h; series mostly up to 92.4 µM; activity, negative = cytotoxicity: at the top concentration. Put shortly:
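Tet-on ROR gamma CHO cells (1,000/well) were plated 4 hr, given compounds in DMSO for 2 hr at 37 C, then induced with 1 uM final doxycycline for 16 hr. Viability was read as ATP by CellTiter-Glo luminescence after 30 min.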
`Cc1ncc(CSSCc2cnc(C)c(O)c2CO)c(CO)c1O`: the “activity, negative = cytotoxicity” value was 1.74% [at 42.5 µM].
As for `CCCCCCC(CCCCCCCCCCC(=O)OCC(COC(C)=O)OC(C)=O)OC(C)=O` (stereo unspecified), the “activity, negative = cytotoxicity” value is 1.96% [at 42.5 µM].
Take `NC(=O)Nc1nc2ccccc2[nH]1`: the “activity, negative = cytotoxicity” value was 4.4%.
Consider `Cc1nc(-c2ccc(OCC(C)C)c(C#N)c2)sc1C(=O)O`, for which the “activity, negative = cytotoxicity” value was 4.1% [at 42.5 µM].
Turning to `CC(C)[C@H](N)C(=O)OCCOCn1cnc2c(=O)[nH]c(N)nc21`, the “activity, negative = cytotoxicity” value was 6.1% [at 42.5 µM].
Consider `O=C(O)C(O)[C@H](O)[C@@H](O)[C@H](O)[C@H](O)CO` (stereo partly specified), for which the “activity, negative = cytotoxicity” value was -15.7%.
On to `CC(O)CN(CCCN(C)C)CCCN(C)C` (stereo unspecified), for which the “activity, negative = cytotoxicity” value is -0.89%.
In the case of `Cc1cc(C)c(NC(=O)CN(CC(=O)O)CC(=O)O)c(C)c1Br`, the “activity, negative = cytotoxicity” value was 0.213% [at 42.5 µM].
The same measure, in the same setting: the value for `CCCC=O` was 7.49%; that for `CC(C)(O)C(=O)c1ccc(OCCO)cc1` was 5.87%; that for `CC(C)(O)c1ccccc1` was 0.143%.
On the same count and under the same terms, then `CCc1cc(S(=O)(=O)O)c2cc(C(C)C)cccc1-2`, with -1.12% [at 42.5 µM].
On the same count and under the same terms, the value for `Cc1onc(-c2ccccc2)c1-c1ccc(S(N)(=O)=O)cc1` was 0.878% [at 42.5 µM]; that for `N#CCc1ccccc1[N+](=O)[O-]` was -3.24%; that for `O=C1C(CCS(=O)c2ccccc2)C(=O)N(c2ccccc2)N1c1ccccc1` (stereo unspecified) was -0.832% [at 42.5 µM].
In the case of `CCOC(=O)Cn1c(=O)sc2cccc(Cl)c21`, the “activity, negative = cytotoxicity” value is -2.16%.
On the same count and under the same terms, then `O=C(O)c1cccc(C(=O)O)n1`, with 2.92%.
On the same count and under the same terms, the value for `CCCCCC[C@@H](CCC)C(=O)O` was -0.482% [at 42.5 µM].
On to `Cc1cc(C)cc(OCC2CNC(=O)O2)c1` (stereo unspecified), for which the “activity, negative = cytotoxicity” value is 7.87% [at 42.5 µM].
Take `NC(=O)c1ncn([C@@H]2O[C@H](CO)[C@@H](O)[C@H]2O)c1O`: the “activity, negative = cytotoxicity” value was -5.35% [at 42.5 µM].
As to `NCCN1CCNC1=O`, the “activity, negative = cytotoxicity” value was -0.712%.
Regarding `O=C(O)/C=C/c1ccc(Cn2ccnc2)cc1`, the “activity, negative = cytotoxicity” value is 7.15% [at 42.5 µM].
Take `CSc1ccc(C=O)cc1`: the “activity, negative = cytotoxicity” value is 8.32%.
Regarding `CCC(C)(C)C1CCC(OC)CC1` (stereo unspecified), the Potency was 48.6 µM (active).
For `C=CCSCC1Nc2cc(Cl)c(S(N)(=O)=O)cc2S(=O)(=O)N1` (stereo unspecified), the “activity, negative = cytotoxicity” value was -4.66% [at 42.5 µM].
Turning to `C[C@H]1O[C@@H](n2cc(F)c(=O)[nH]c2=O)[C@H](O)[C@@H]1O`, the “activity, negative = cytotoxicity” value is 4.42% [at 42.5 µM].
With `Cc1c(F)cc2c(=O)c(C(=O)O)cn3c2c1CCC3C` (stereo unspecified), the “activity, negative = cytotoxicity” value was -7.29% [at 42.5 µM].
For the compound `CCCOCC(C)OCC(C)O` (stereo unspecified), the “activity, negative = cytotoxicity” value was -0.311%.
With `C#CC(O)CCCCC` (stereo unspecified), the “activity, negative = cytotoxicity” value was 3.56%.
As to `CC(C)N1C(=O)c2ccccc2C1=O`, the “activity, negative = cytotoxicity” value is 12.2%.
Regarding `O=S(=O)(O)c1ccccc1O`, the “activity, negative = cytotoxicity” value is 13.9%.
With `NS(=O)(=O)c1cc2c(cc1Cl)NC(CSCc1ccccc1)=NS2(=O)=O`, the “activity, negative = cytotoxicity” value is 0.969% [at 42.5 µM].
Consider `CC(=O)c1ccc(C)cc1`, for which the “activity, negative = cytotoxicity” value is 0.0751%.
For the compound `CC(CCO)CCCC(C)(C)O` (stereo unspecified), the “activity, negative = cytotoxicity” value was -3.06%.
As for `CC1(C)OC(=O)Nc2ccc(Br)cc21`, the “activity, negative = cytotoxicity” value is -0.118% [at 42.5 µM].
As for `CCCCCCCCN(C)CCCCCCCC`, the “activity, negative = cytotoxicity” value is -0.233%.
`CC(C)COC(=O)c1ccccc1O`: the “activity, negative = cytotoxicity” value was -1.9%.
Consider `CCCCC=O`, for which the “activity, negative = cytotoxicity” value was 1.18%.

The next assay concerns the target Nuclear receptor ROR-gamma (Homo sapiens) (UniProt P51449). The assay is described as follows: qHTS assay to identify small molecule antagonists of the retinoid-related orphan receptor gamma (ROR-gamma) signaling pathway (AID 1159521; note: top concentration of the series differs between compounds). To be noted: Tet-on RORgamma CHO cells, RORE-luciferase, 16 h; series mostly up to 92.4 µM; activity change, negative = inhibition: at the top concentration. Put shortly: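 Antagonist read-out: drop in luminescence (ONE-Glo) from an RORE-LUC reporter in CHO cells with doxycycline-inducible ROR-gamma; 2 hr compound pretreatment, 1 uM doxycycline, 16 hr incubation at 37 C.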
Consider `Cc1ncc(CSSCc2cnc(C)c(O)c2CO)c(CO)c1O`, for which the “activity change, negative = inhibition” value is 13.7% [at 42.5 µM].
`CCCCCCC(CCCCCCCCCCC(=O)OCC(COC(C)=O)OC(C)=O)OC(C)=O` (stereo unspecified): the “activity change, negative = inhibition” value is -9.16% [at 42.5 µM].
On the same count and under the same terms, then `NC(=O)Nc1nc2ccccc2[nH]1`, with 33%; and `Cc1nc(-c2ccc(OCC(C)C)c(C#N)c2)sc1C(=O)O`, with -12.3% [at 42.5 µM]; and `CC(C)[C@H](N)C(=O)OCCOCn1cnc2c(=O)[nH]c(N)nc21`, with -16.3% [at 42.5 µM].
For the compound `O=C(O)C(O)[C@H](O)[C@@H](O)[C@H](O)[C@H](O)CO` (stereo partly specified), the “activity change, negative = inhibition” value was -17.2%.
Same read-out and setting: the value for `CC(O)CN(CCCN(C)C)CCCN(C)C` (stereo unspecified) was 6.39%; that for `Cc1cc(C)c(NC(=O)CN(CC(=O)O)CC(=O)O)c(C)c1Br` was 17.4% [at 42.5 µM].
Still for that read-out and setting: then `CCCC=O`, with 4.32%.
Regarding `CC(C)(O)C(=O)c1ccc(OCCO)cc1`, the “activity change, negative = inhibition” value was 27.7%.
Same read-out and setting: the value for `CC(C)(O)c1ccccc1` was 32.4%; that for `CCc1cc(S(=O)(=O)O)c2cc(C(C)C)cccc1-2` was -0.237% [at 42.5 µM]; that for `Cc1onc(-c2ccccc2)c1-c1ccc(S(N)(=O)=O)cc1` was -24.6% [at 42.5 µM].
Take `N#CCc1ccccc1[N+](=O)[O-]`: the “activity change, negative = inhibition” value was 12.4%.
As to `O=C1C(CCS(=O)c2ccccc2)C(=O)N(c2ccccc2)N1c1ccccc1` (stereo unspecified), the “activity change, negative = inhibition” value was -18% [at 42.5 µM].
Regarding `CCOC(=O)Cn1c(=O)sc2cccc(Cl)c21`, the “activity change, negative = inhibition” value is -9.9%.
Turning to `O=C(O)c1cccc(C(=O)O)n1`, the “activity change, negative = inhibition” value is 3.39%.
Still for that read-out and setting: then `CCCCCC[C@@H](CCC)C(=O)O`, with 35.7% [at 42.5 µM]; and `Cc1cc(C)cc(OCC2CNC(=O)O2)c1` (stereo unspecified), with -0.416% [at 42.5 µM]; and `NC(=O)c1ncn([C@@H]2O[C@H](CO)[C@@H](O)[C@H]2O)c1O`, with -3% [at 42.5 µM].
The same measure, in the same setting: then `NCCN1CCNC1=O`, with 12.3%.
For `O=C(O)/C=C/c1ccc(Cn2ccnc2)cc1`, the “activity change, negative = inhibition” value is 14.9% [at 42.5 µM].
Turning to `CSc1ccc(C=O)cc1`, the “activity change, negative = inhibition” value was 35.7%.
As for `CCC(C)(C)C1CCC(OC)CC1` (stereo unspecified), the “activity change, negative = inhibition” value is -8.28%.
As to `C=CCSCC1Nc2cc(Cl)c(S(N)(=O)=O)cc2S(=O)(=O)N1` (stereo unspecified), the “activity change, negative = inhibition” value was 1.27% [at 42.5 µM].
Take `C[C@H]1O[C@@H](n2cc(F)c(=O)[nH]c2=O)[C@H](O)[C@@H]1O`: the “activity change, negative = inhibition” value is 39.5% [at 42.5 µM].
Take `Cc1c(F)cc2c(=O)c(C(=O)O)cn3c2c1CCC3C` (stereo unspecified): the “activity change, negative = inhibition” value is -3.65% [at 42.5 µM].
`CCCOCC(C)OCC(C)O` (stereo unspecified): the “activity change, negative = inhibition” value is -2.4%.
On the same count and under the same terms, then `C#CC(O)CCCCC` (stereo unspecified), with 19.6%; and `CC(C)N1C(=O)c2ccccc2C1=O`, with 9.37%; and `O=S(=O)(O)c1ccccc1O`, with 9.99%.
With `NS(=O)(=O)c1cc2c(cc1Cl)NC(CSCc1ccccc1)=NS2(=O)=O`, the “activity change, negative = inhibition” value was 6.84% [at 42.5 µM].
As to `CC(=O)c1ccc(C)cc1`, the “activity change, negative = inhibition” value is 32.5%.
In the case of `CC(CCO)CCCC(C)(C)O` (stereo unspecified), the “activity change, negative = inhibition” value is -0.0666%.
For `CC1(C)OC(=O)Nc2ccc(Br)cc21`, the “activity change, negative = inhibition” value was 2.56% [at 42.5 µM].
Still for that read-out and setting: then `CCCCCCCCN(C)CCCCCCCC`, with -4.87%.
The same measure, in the same setting: the value for `CC(C)COC(=O)c1ccccc1O` was 5.85%.
In the case of `CCCCC=O`, the “activity change, negative = inhibition” value is 5.47%.

The record behind these values is PubChem BioAssay (Tox21).
